Pf growth 48h: inhibits P. falciparum growth in the first generation, 48 h; P. falciparum luciferase growth in erythrocytes, 48 h; Potency, µM (series often up to 28.7 µM), for inactives: at the highest dose activity change, negative = inhibition, hits mostly inhibitors; 5.9% of 310,000 active; also: potency is read from the fitted curve at half-maximal effect; % is scaled to controls: 0 for no effect and ±100 for the full control effect
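First compound was added to culture medium, then infected red cells at 0.1% parasitemia and 2% hematocrit (final). After incubation at 37 C under 5% CO2, luciferase detection reagent was dispensed and light output recorded.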
Pf growth 96h: inhibits malaria parasite growth, 96 h; P. falciparum luciferase reporter growth, 96 h; Potency, µM (series often up to 28.7 µM), inactives show at the highest dose activity change, negative = inhibition, usual class: inhibitors; 6.9% of 320,000 active; AID 504834; also: potency is read from the fitted curve at half-maximal effect; % is scaled to controls: 0 for no effect and ±100 for the full control effect
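Parasite growth measured via integrated firefly luciferase reporter in P. falciparum. Infected erythrocytes at 2% hematocrit, 0.05% parasitemia final were treated 96 hours at 37 C under 5% CO2, and luminescence was read.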
Cycloheximide cs: counter-screen for Shiga toxin inhibitors: cycloheximide protein synthesis inhibition; max response, %; 12% of 300,000 active; cell reporter, cycloheximide protein synthesis inhibition counterscreen; AID 2314; in the data active = max response mostly above about 13%, no sharp cut-off; inactive = mostly below about 14%; also: read at 38.3 µM for the half of the compounds with a filed dose; 0% is about no effect
HCMV inh: human cytomegalovirus inhibition; activity change, negative = inhibition, % at 57.5 µM; 4.5% of 410,000 active; HFF cells, HCMV-luciferase reporter, 72 h; active compounds read low; AID 1259415; in the data active = activity change below about -60%; inconclusive = no clear call, values can overlap the other calls; inactive = above about -39%; also: % is scaled to controls: 0 for no effect and ±100 for the full control effect
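Two compound doses tested in HFFs infected with HCMV-luciferase, MOI 1 PFU/cell, 72 h at 37C. Lysate luminescence read with OneGlo; data normalized against buffer-only and 10uM Salinomycin inhibitor controls.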
Shiga inhibitor: inhibitors of Shiga toxin in Vero cells. Vero cells, Shiga toxin protein synthesis inhibition reporter. inhibition, % at 38.7 µM. 9.2% of 290,000 active. AID 2315; in the data active = inhibition mostly above about 28%, no sharp cut-off; inactive = mostly below about 43%; also: 0% is about no effect
* hit, by the source's call; ? = inconclusive; nt = no result shown; + = active, no number; [ ] = remark or other dose. Only some compounds are listed: those with a hit (about 20% of all), similar ones and a draw of the others. Unless noted, calls follow the shape of the dose curve; as a rule, active = well fitted inhibition curve with a large enough effect; inconclusive = small, poorly fitted or top-dose-only effect, or another doubt; inactive = no such curve, though single readings can be large or run the other way.

SMILES | Pf growth 48h | Pf growth 96h | Cycloheximide cs | HCMV inh | Shiga inhibitor
Fc1cccc(/C=C2\CCCC3=C2NC(=S)NC3c2cccc(F)c2)c1 (centres undefined) | 2.62µM* | 4.15µM* | 10.9 | -25.3 | 1.3
NC(=O)COC(=O)c1ccc(Oc2ccccc2)cc1 | 0.1% | nt | 27.8* | 92.5 | 34.4
CCCNC(=O)COc1ccccc1[N+](=O)[O-] | 35.5% | 37.4% | 20.8 | -10.9 | 38.6
CC(C)CCNC(=S)Nc1ccc2nc3n(c(=O)c2c1)CCCCC3 | ? | ? | 4.9 | ? | 26.8*
CCOC(=O)c1c(CSc2ccccc2)oc2ccc(O)cc12 | ? | -11.2% | -3.1 | 24.4 | -23.7
N/C(=N/O)c1ccccc1N1CCC(Cc2ccccc2)CC1 | -5.3% | ? | 0.7 | -90.7* | 2.1
CCN(c1ccccc1)S(=O)(=O)c1ccc(OC)c(NC(=O)Cc2ccc(F)cc2)c1 | ? | 10.4µM* | nt | -14.1 | nt
COCCCNC(=O)c1[nH]c2ccccc2c1Sc1ccc(C)cc1 | nt | nt | nt | 5.0 | nt
CC1CCCC(C)N1CC(O)COc1ccc(Cl)cc1 (centres undefined) | ? | ? | 4.8 | 10.2 | 9.6
Cc1ccccc1C(=O)Nc1nnc(SCc2cc(=O)c3c(C)ccc(C)c3[nH]2)s1 | nt | nt | nt | 19.9 | nt
O=C(c1ccccc1)n1c(=O)cc[nH]c1=O | ? | 74.2% | nt | -13.5 | nt
COc1ccc(C(CNc2ccc(S(=O)(=O)N3CCN(C)CC3)cc2[N+](=O)[O-])N(C)C)cc1 (centres undefined) | 0.5% | 11.3% | nt | -19.3 | nt
COc1cc(/C=C/c2noc(-c3ccccc3O)n2)ccc1OC(C)=O | 280.6% | 473.2% | 15.4* | 58.9 | 42.0*
CC(C(=O)OCc1nnc(-c2ccccc2)o1)N1C(=O)c2ccccc2C1=O (centres undefined) | 36.5% | 10.4% | 31.6* | 47.5 | 91.8*
COC(=O)c1ccc(C23CC4(C2)[C@H](CN(Cc2ccc(C(F)(F)F)cc2)[C@@H]4c2ccccc2)C3c2ccccc2)cc1 (some centres undefined) | ? | ? | 3.8 | nt | -4.5
COCCCNC(=O)/C(C#N)=C/c1c(N2CCN(c3ccccc3)CC2)nc2c(C)cccn2c1=O | 13.1µM* | 10.4µM* | -3.6 | 17.5 | -12.2
Cc1ccc2sc(NC(=O)C3CC3)nc2c1C | 38.7% | 48.7% | 36.2* | 0.0 | 63.3*
Cc1ccsc1C(=O)OCC(=O)NC1CCCCC1 | nt | nt | nt | -22.3 | nt
COc1ccc(CNC(=O)c2ccc(N3CCCC3=O)cc2)cc1 | 38.8% | ? | 26.0 | 66.1 | 39.2
CCCCOc1ccc(C2CCC(C(C)=O)C(C)C2)cc1 (centres undefined) | -13.1% | 211.5% | 50.5* | -27.7 | 62.4*
O=C(CCCC1=NS(=O)(=O)c2ccccc2N1)N1CCN(c2ccccc2)CC1 | -20.2% | 205.1% | -2.1 | 10.8 | -5.1
Cc1ccc(S(=O)(=O)N(C)C)cc1NC(=O)C(C)N(C)Cc1sccc1C (centres undefined) | ? | -22.6% | 5.1 | -61.5* | -4.2
O=C(NCCc1c[nH]c2ccccc12)c1ccc([N+](=O)[O-])cc1 | 18.1% | 13.3% | 38.0* | -30.1 | 79.8*
Cc1noc(C)c1S(=O)(=O)N(CC(=O)Nc1ccc(C(F)(F)F)cc1)c1ccc(C(C)C)cc1 | nt | nt | nt | -8.3 | nt
Cc1cc(OCC(=O)NNC(=S)NCC2CCCO2)cc(C)c1Cl (centres undefined) | 5.5% | -24.3% | 17.5* | 32.2 | 33.0
SMILES | Pf growth 48h | Pf growth 96h | Cycloheximide cs | HCMV inh | Shiga inhibitor
COc1ccc(C(=O)/C=C/C(=O)N(CC(=O)NC2CCCCC2)Cc2ccccc2)c(O)c1 | ? | 2.62µM* | 2.2 | -99.2* | -4.2
Cc1cccnc1NC(=O)c1csnn1 | 15.1% | 30.2% | -3.3 | -2.1 | -15.0
COc1ccc(-c2ccc3oc(-c4ccc(OC)cc4)c(-c4ccc(OC)cc4)c3c2)cc1 | nt | nt | nt | -7.7 | nt
COc1ccc2cc3c(nc2c1)OCC3 | 38.8% | 0.0% | 20.0* | 64.9 | 101.9*
COc1cccc(NC(=O)c2cnc(SCC(=O)N3CCOCC3)n(C)c2=O)c1 | nt | nt | nt | 17.2 | nt
Cc1ccc2nc(Cl)c(C3CC(c4cccs4)=NN3S(C)(=O)=O)cc2c1 (centres undefined) | ? | ? | 15.3 | -60.2* | 18.2
CC(C)c1ccc(NC(=S)Nc2ccc3cn[nH]c3c2)cc1 | 65.4% | 12.8% | 22.0* | -26.6 | 72.6*
CCN1CCN(CC(=O)Nc2ccc(Cl)c(S(=O)(=O)N(C)C)c2)CC1 | -2.3% | -6.3% | -3.8 | -24.5 | 18.7
COc1ccc(NC(=S)N2CCN(c3ccccn3)CC2)cc1OC | -14.3% | 7.38µM* | 3.7 | 20.8 | -1.2
O=C(NCc1noc2ccccc12)Nc1ccc(F)cc1F | nt | nt | nt | 14.6 | nt
CCCS(=O)(=O)NC(=O)C1(C)CCCN(C(=O)c2c(-c3ccccc3)noc2C)C1 (centres undefined) | nt | nt | nt | -63.0* | nt
COc1cccc(NC(=O)CCN2C(=O)c3ccccc3Sc3ncccc32)c1 | -16.1% | 2.94µM* | -0.5 | 12.9 | -4.6
CC(=O)Nc1ccc(NC(=O)COC(=O)c2c(-c3ccccc3)noc2C)cc1 | ? | 0.0% | nt | 0.0 | nt
CCOC(=O)CNC(=O)N1CCCC(CNS(=O)(=O)Cc2ccccc2)C1 (centres undefined) | 14.0% | -15.7% | -1.1 | -19.5 | -4.8
CSc1nc(N)nc(SCC(=O)OC(C)C)c1C#N | 65.6% | 50.2% | 5.5 | -108.1* | 23.9
O=C(N/N=C/c1cn(Cc2ccccc2)c2ccccc12)c1cc(O)cc(O)c1 | ? | ? | -3.2 | 75.1 | -7.6
Cc1cc(/C=C(\C#N)C(N)=O)c(C)n1-c1ccc(N2CCOCC2)c([N+](=O)[O-])c1 | ? | ? | -2.6 | -74.7* | -13.3
CC(=O)Nc1ccc(Nc2cc(C)nc3c(-c4ccc(Cl)cc4)c(C)nn23)cc1 | ? | 0.0% | -2.5 | ? | -6.6
COc1ccc(C(=O)Nc2sc3c(c2C(N)=O)CCCC3)cc1OC | nt | nt | 42.1* | nt | 59.9*
CN(C(=O)COC(=O)c1nn(C)c(=O)c2ccccc12)c1c(N)n(Cc2ccccc2)c(=O)[nH]c1=O | -11.5% | 22.1% | nt | -8.4 | nt
O=C(Cc1cccs1)Nc1nnc(-c2ccncc2)s1 | -12.1% | 61.0% | 4.8 | -25.0 | 35.1
CC(C)NC(=O)CCCN1C(=O)c2ccccc2Sc2ncccc21 | 12.5% | 0.262µM* | -1.1 | 3.7 | -5.8
COc1cccc(/C=C2\Oc3cc(OCC(=O)N4CCCCC4)ccc3C2=O)c1OC | ? | ? | 15.4 | -2.7 | 45.1*
Cc1sc(NC(=O)CN2CCCC2)nc1-c1ccc2c(c1)CCN2C(=O)c1cccc(F)c1 | ? | 2.6% | -1.9 | -3.6 | 12.1
Cc1ccccc1OCCCCn1c(CO)nc2ccccc21 | ? | ? | -2.8 | -93.9* | -2.9
